What is called residual activity is the signal under treatment as a percentage of the control signal.

Residual activity data for nine molecules are collected here from ChEMBL document CHEMBL2218924, “A broad activity screen in support of a chemogenomic map for kinase signalling research and drug discovery” (Biochem J, 2013).

The target of assay [1] is Calcium/calmodulin-dependent protein kinase type 1 (Homo sapiens) (UniProt Q14012). The settings on record: at 10 µM.
Assay [2] addresses Calcium/calmodulin-dependent protein kinase type II subunit beta (Homo sapiens) (UniProt Q13554). The note with it: at 10 µM.
The target in assay [3] is T1, Serine/threonine-protein kinase DCLK2 (Homo sapiens) (UniProt Q8N568).
T1 sequence (whole entry): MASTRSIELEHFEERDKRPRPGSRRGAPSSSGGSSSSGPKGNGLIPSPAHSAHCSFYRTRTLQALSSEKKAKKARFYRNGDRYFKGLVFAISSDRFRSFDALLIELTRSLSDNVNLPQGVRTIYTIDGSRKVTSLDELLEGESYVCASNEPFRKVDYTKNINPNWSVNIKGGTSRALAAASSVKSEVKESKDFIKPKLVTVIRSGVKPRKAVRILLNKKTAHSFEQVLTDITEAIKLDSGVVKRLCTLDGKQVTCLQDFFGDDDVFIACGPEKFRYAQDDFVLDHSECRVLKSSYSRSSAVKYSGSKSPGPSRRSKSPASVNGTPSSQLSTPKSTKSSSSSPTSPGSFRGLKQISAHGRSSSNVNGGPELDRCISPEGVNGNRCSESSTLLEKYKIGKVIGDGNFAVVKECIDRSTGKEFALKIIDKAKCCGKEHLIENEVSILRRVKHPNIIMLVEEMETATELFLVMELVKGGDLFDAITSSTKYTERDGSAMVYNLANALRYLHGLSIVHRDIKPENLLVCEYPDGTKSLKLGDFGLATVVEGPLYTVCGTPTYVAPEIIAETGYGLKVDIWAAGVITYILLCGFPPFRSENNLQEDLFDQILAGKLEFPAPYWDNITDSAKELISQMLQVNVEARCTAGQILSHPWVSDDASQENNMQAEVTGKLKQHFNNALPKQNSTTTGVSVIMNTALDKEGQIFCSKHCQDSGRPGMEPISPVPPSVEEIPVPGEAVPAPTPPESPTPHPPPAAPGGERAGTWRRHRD
The settings on record: at 10 µM.

The target of assay [4] is T2, Myotonin-protein kinase (Homo sapiens) (UniProt Q09013).
T2 sequence (whole entry): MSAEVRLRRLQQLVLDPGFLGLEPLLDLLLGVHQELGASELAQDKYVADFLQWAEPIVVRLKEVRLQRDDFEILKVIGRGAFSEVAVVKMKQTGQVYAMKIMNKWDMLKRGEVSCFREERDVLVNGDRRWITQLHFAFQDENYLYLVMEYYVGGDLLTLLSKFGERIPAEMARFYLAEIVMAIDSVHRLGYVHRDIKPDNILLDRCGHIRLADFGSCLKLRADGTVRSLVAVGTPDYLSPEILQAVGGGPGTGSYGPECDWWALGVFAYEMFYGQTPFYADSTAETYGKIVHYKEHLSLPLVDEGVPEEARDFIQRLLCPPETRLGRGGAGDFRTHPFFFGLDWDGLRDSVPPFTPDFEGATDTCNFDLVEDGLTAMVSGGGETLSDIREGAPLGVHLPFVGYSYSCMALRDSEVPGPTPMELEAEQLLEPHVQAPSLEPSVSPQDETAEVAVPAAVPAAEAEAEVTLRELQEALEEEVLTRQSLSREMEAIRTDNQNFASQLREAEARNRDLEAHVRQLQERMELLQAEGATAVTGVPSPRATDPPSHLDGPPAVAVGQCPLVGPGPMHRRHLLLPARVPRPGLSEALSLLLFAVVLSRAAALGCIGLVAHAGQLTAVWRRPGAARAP
The settings on record: at 1 µM.

The target in assay [5] is T2, Myotonin-protein kinase (Homo sapiens). The settings on record: at 10 µM.
Assay [6] deals with Calcium/calmodulin-dependent protein kinase type II subunit beta (Homo sapiens) (UniProt Q13554). The settings on record: at 1 µM.
Sequence of Calcium/calmodulin-dependent protein kinase type II subunit beta (Homo sapiens) (Q13554 whole entry): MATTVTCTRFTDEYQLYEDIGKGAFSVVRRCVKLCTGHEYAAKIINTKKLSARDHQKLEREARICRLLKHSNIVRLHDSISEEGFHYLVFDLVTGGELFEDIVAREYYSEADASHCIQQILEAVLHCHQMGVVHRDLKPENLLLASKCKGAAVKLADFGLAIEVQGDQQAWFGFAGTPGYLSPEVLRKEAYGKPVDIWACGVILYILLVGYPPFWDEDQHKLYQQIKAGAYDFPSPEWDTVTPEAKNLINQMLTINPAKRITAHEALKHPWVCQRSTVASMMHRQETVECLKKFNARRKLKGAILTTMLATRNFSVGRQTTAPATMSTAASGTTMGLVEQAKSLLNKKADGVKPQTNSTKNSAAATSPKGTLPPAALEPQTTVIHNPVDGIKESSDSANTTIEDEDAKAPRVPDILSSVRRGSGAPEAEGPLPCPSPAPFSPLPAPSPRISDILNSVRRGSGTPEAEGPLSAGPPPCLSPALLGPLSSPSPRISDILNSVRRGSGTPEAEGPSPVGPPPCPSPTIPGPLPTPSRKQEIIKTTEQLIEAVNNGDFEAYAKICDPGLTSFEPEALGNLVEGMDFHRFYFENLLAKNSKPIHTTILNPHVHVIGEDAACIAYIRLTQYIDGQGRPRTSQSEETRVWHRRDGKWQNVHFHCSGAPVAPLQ
For assay [7], the target named is Calcium/calmodulin-dependent protein kinase type II subunit delta (Homo sapiens) (UniProt Q13557). The settings on record: at 1 µM.
Sequence of Calcium/calmodulin-dependent protein kinase type II subunit delta (Homo sapiens) (Q13557 whole entry): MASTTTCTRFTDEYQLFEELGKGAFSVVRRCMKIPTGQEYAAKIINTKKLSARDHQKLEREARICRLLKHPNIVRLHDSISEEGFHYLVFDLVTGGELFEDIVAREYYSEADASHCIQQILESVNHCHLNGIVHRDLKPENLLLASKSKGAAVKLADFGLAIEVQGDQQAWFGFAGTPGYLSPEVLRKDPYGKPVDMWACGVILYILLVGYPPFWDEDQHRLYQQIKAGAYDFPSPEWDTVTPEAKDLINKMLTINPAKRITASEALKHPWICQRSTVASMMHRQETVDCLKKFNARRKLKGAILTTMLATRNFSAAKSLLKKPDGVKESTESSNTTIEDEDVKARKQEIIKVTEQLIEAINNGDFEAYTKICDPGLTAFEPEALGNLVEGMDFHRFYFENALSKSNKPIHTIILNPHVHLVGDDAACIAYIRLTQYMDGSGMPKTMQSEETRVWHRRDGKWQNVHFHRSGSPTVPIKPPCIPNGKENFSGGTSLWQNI
Assay [8] has the same target. The settings on record: at 10 µM.
Assay [9] has as its target T3, Calcium/calmodulin-dependent protein kinase type IV (Homo sapiens) (UniProt Q16566).
T3 sequence (whole entry): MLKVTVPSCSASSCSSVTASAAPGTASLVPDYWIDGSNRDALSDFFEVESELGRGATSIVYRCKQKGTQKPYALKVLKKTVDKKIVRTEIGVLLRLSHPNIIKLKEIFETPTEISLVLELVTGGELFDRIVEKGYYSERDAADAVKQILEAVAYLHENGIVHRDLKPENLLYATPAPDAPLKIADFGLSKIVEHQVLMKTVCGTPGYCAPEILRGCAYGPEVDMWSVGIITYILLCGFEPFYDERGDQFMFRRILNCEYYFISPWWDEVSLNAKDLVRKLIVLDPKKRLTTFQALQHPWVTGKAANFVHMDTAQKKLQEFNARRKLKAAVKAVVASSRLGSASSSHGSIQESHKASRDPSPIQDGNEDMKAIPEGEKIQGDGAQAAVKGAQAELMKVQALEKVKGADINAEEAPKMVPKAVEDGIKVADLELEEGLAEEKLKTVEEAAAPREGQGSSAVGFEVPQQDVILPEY
The settings on record: at 10 µM.

The target in assay [10] is Death-associated protein kinase 1 (Homo sapiens) (UniProt P53355). The settings on record: at 10 µM.
Sequence of Death-associated protein kinase 1 (Homo sapiens) (P53355 whole entry, looked up, the tested form may be a part): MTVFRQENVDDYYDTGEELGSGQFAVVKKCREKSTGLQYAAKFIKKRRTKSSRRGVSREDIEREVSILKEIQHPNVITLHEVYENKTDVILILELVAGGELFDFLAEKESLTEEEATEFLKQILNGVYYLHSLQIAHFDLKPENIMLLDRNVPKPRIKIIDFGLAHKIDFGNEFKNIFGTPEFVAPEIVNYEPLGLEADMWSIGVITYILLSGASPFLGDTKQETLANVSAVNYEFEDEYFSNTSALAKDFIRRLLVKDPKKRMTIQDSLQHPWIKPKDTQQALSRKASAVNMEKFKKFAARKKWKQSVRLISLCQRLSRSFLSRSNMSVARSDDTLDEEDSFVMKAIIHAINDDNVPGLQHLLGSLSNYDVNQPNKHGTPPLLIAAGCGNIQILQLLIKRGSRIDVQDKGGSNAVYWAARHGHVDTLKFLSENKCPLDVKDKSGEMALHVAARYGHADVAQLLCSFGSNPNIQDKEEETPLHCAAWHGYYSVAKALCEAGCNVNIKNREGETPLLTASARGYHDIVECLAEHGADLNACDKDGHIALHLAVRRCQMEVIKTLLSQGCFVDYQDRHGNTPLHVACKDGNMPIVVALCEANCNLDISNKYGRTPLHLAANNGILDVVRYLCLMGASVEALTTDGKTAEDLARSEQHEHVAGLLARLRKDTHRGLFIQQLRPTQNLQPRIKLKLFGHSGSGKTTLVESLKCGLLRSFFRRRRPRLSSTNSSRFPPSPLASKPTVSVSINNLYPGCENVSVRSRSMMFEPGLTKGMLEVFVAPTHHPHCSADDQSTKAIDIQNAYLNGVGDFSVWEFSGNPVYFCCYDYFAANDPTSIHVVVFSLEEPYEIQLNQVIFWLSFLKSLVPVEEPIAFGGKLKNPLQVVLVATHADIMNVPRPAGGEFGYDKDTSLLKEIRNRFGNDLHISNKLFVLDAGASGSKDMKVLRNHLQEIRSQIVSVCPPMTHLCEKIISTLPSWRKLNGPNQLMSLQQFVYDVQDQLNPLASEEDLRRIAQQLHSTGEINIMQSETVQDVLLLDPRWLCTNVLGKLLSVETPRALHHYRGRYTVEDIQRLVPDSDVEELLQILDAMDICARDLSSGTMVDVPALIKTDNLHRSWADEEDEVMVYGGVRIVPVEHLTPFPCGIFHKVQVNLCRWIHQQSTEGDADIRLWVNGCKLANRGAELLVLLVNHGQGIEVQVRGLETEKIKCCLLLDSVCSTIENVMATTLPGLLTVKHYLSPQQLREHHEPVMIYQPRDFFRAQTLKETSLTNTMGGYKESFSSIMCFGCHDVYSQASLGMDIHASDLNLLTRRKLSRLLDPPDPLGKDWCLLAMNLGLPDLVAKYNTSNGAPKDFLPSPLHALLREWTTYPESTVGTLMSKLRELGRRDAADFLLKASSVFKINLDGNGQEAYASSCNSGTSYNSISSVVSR
In assay [11] the target is T4, Discoidin domain-containing receptor 2 (Homo sapiens) (UniProt Q16832).
T4 sequence (whole entry): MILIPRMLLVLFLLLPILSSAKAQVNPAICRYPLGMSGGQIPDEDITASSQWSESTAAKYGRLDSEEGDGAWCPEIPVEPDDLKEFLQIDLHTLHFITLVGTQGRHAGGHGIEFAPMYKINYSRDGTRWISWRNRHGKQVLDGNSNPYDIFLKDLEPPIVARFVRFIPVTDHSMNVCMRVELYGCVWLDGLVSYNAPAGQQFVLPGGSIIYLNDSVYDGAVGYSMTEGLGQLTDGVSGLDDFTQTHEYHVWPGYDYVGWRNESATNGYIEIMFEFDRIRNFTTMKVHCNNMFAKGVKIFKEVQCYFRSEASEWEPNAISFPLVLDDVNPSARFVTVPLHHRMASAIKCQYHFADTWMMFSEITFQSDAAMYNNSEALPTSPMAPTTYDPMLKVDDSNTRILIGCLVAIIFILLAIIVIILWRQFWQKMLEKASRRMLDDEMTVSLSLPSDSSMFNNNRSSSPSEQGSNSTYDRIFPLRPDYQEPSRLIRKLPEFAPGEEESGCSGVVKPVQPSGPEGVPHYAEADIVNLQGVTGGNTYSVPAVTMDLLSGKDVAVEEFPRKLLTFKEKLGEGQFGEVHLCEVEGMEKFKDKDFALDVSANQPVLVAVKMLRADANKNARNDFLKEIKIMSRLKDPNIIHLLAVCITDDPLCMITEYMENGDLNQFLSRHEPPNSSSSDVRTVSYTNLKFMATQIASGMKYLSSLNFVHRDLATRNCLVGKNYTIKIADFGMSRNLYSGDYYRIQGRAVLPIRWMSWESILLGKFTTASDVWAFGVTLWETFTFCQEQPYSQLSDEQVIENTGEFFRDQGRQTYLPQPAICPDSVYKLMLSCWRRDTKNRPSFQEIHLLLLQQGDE
The settings on record: at 1 µM.

The target in assay [12] is T3, Calcium/calmodulin-dependent protein kinase type IV (Homo sapiens). The note with it: at 1 µM.
Assay [13] concerns the target Death-associated protein kinase 2 (Homo sapiens) (UniProt Q9UIK4). The note with it: at 1 µM.
For assay [14] the target is unchanged. The note with it: at 10 µM.
Assay [15] deals with T1, Serine/threonine-protein kinase DCLK2 (Homo sapiens). The settings on record: at 1 µM.
Assay [16] deals with T4, Discoidin domain-containing receptor 2 (Homo sapiens). The settings on record: at 10 µM.
In assay [17] the target is T5, Serine/threonine-protein kinase 17A (Homo sapiens) (UniProt Q9UEE5).
T5 sequence (whole entry): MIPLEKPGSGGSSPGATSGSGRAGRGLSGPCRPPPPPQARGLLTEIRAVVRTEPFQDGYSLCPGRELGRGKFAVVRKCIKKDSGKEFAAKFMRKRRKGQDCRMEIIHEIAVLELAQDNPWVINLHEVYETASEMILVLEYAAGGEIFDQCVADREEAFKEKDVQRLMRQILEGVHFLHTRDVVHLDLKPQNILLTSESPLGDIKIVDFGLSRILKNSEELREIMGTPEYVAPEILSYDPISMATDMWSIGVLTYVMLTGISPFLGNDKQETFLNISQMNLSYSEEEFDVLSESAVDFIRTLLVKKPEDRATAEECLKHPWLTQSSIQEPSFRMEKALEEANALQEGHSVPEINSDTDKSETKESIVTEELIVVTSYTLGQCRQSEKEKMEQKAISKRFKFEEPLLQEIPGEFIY
The settings on record: at 1 µM.

The target in assay [18] is Calcium/calmodulin-dependent protein kinase type II subunit gamma (Homo sapiens) (UniProt Q13555). The settings on record: at 1 µM.
Sequence of Calcium/calmodulin-dependent protein kinase type II subunit gamma (Homo sapiens) (Q13555 whole entry): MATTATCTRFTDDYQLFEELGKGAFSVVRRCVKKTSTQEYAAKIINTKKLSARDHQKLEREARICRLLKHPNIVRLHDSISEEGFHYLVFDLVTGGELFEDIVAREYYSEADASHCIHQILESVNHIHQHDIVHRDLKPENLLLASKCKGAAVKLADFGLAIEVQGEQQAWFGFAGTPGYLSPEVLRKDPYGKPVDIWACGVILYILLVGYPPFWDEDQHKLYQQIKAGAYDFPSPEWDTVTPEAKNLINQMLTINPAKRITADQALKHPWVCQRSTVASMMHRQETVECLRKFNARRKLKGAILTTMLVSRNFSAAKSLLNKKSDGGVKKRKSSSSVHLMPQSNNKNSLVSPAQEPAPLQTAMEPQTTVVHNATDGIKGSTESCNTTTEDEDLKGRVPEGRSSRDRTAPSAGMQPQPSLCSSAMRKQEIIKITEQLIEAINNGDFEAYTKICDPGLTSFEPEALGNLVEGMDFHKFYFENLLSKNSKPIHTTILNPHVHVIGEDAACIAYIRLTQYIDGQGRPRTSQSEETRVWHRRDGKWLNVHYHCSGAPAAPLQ
Assay [19] has the same target. The note with it: at 10 µM.

Each structure is given as a SMILES string.

Sequence of Calcium/calmodulin-dependent protein kinase type 1 (Homo sapiens) (Q14012 whole entry, looked up): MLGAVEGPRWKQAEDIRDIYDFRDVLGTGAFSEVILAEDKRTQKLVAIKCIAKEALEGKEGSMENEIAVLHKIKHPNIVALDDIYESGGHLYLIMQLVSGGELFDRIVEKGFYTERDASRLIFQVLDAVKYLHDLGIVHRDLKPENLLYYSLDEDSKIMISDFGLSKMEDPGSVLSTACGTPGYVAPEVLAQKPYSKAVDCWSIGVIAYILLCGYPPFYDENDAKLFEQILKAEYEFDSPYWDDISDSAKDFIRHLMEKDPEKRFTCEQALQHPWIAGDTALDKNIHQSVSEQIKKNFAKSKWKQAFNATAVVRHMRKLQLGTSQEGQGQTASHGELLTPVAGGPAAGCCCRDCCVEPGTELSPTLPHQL
Sequence of Death-associated protein kinase 2 (Homo sapiens) (Q9UIK4 whole entry, looked up): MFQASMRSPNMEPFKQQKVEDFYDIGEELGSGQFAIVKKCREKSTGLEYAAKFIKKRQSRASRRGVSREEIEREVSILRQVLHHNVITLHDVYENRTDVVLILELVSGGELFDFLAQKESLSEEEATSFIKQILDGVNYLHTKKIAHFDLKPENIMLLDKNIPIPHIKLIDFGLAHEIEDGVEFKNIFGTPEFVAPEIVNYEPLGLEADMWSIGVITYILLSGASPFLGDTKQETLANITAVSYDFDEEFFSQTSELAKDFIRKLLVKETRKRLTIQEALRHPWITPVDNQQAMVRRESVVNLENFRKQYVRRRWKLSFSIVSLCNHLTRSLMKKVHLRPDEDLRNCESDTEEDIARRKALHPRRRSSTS

For `O=c1cc(N2CCOCC2)oc2c(-c3ccccc3)cccc12`, the residual activity amounted to 55% in assay [1]; 79% in [2]; 76% in assay [3]; 134% in [4]; 130% in assay [5].
For the molecule `O=C1C(Cl)=C(N2C(=O)CCC2=O)C(=O)c2ccccc21`, the residual activity was found to be 78% in [1]; 90% in assay [6]; 86% in [2]; 97% in [7]; 99% in assay [8]; 10% in [9]. For the same molecule, the residual activity in [10] was determined as 90%; in [11], 89%; in assay [5] it was 85%.
`COc1cc2nccc(Oc3ccc(NC(=S)NC(=O)c4ccccc4C)cc3)c2cc1OC`: the residual activity was found to be 75% in assay [1]; 79% in assay [6]; 66% in [2]; 85% in assay [8]; 121% in [12]; 84% in assay [9]. The residual activity in assay [10] is 76%; in assay [13] it was 99%; in assay [14], 99%; in assay [15], 82%; in [3], 94%; in assay [11], 26%. For the same molecule, the residual activity in [16] came to 11%; in [4], 138%; in [5], 141%; in assay [17], 129%.
With `CN(C)S(=O)(=O)c1ccc2c(c1)/C(=C/c1cc3c([nH]1)CCCC3)C(=O)N2`, the residual activity in assay [1] turned out to be 94%; in assay [6] it was 71%; in assay [2] it was 59%; in assay [18] it was 17%; in [19] it was 12%; in assay [7], 18%. The residual activity in assay [8] came to 13%; in [12], 89%; in [9], 98%; in [10] it was 99%; in assay [15], 55%; in [3], 55%. The figures for the residual activity in assay [4], in assay [5] and in assay [17] were 113%, 92% and 70%, respectively.
As for `Nc1nccc(-c2c(-c3ccc(F)cc3)ncn2C2CCNCC2)n1`, the residual activity is 55% in [2]; 62% in [19]; 100% in assay [7]; 56% in assay [8]; 129% in assay [4]; 83% in assay [5].
For `COc1ccc(CNC(=O)Nc2ncc([N+](=O)[O-])s2)cc1`, the residual activity in assay [1] was 72%; in [13], 102%; in assay [14] it was 104%; in assay [4], 100%; in assay [5] it was 80%.
Consider `COc1cc2c(cc1OC)-c1n[nH]c(Nc3cccc(F)c3)c1C2`, for which the residual activity was 56% in assay [2]; 99% in [18]; 60% in assay [19]; 99% in [13]; 107% in assay [14]; 109% in [15]. Further, the figures for the residual activity in assay [3] and in [5] were 132% and 136%, respectively.
With `N#Cc1c(NC(=O)c2cccc3ccccc23)sc2c1CCCC2`, the residual activity in [6] worked out at 94%; in [2] it was 81%; in assay [19], 97%; in [8] it was 88%; in assay [9], 87%; in assay [10], 81%. The residual activity was 93% in assay [13]; 77% in assay [3]; 100% in [4]; 91% in assay [5]; 77% in assay [17].
Consider `CCCC(=O)Oc1ccc2[nH]c(C(=O)c3cc4ccccc4[nH]3)cc2c1`, for which the residual activity in [1] came out at 89%; in assay [6] it was 86%; in assay [2], 85%; in assay [18], 99%; in [19], 102%; in assay [8] it was 83%. Besides, the residual activity in assay [9] was 53%; in [10], 68%; in assay [13], 95%; in assay [14] it was 104%; in [15], 82%; in assay [3], 93%. Besides, the residual activity in assay [16] was determined as 101%; in [4] it was 132%; in [5] it was 133%.
